MEP2-GFP yeast: yeast TOR pathway MEP2-GFP modulation. S. cerevisiae MEP2-GFP strain, flow cytometry GFP, 3 h; 100% = DMSO control level. GFP response vs DMSO, % at 10 µM. hit rate 0.51% among 330,000;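 active means GFP response versus DMSO above a set limit, roughly screen mean plus 3 SD, cut at about 180% in these data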;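 further: median GFP fluorescence of the barcode-gated MEP2-GFP cells per well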
RPL19A TOR yeast: modulators of TOR pathway RPL19A-GFP in S. cerevisiae; S. cerevisiae RPL19A-GFP strain, flow cytometry, 3 h; active compounds read low; hit rate 0.3% among 330,000; percent response vs DMSO, % at 10 µM;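 active means percent response vs DMSO below 50%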;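 further: median channel GFP fluorescence of the barcoded RPL19A-GFP strain; ratio of sample median GFP to plate DMSO average so 100% = DMSO; lower means less RPL19A-GFP as with rapamycin TOR inhibition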
LAP4-GFP MLPCN: yeast TOR pathway LAP4-GFP modulation; hit rate 0.34% among 320,000; GFP response vs DMSO, % at 10 µM; AID 2023; S. cerevisiae LAP4-GFP multiplex, flow cytometry GFP, 3 h; median GFP as percent of DMSO wells;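 active means GFP response vs DMSO above a set limit, about the screen mean plus 3 SD, cut at about 150% in these data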
AGP1-GFP MLPCN: modulators of TOR pathway AGP1-GFP in S. cerevisiae | GFP response vs DMSO, % at 10 µM | S. cerevisiae AGP1-GFP multiplex flow cytometry, 3 h; GFP as percent of DMSO wells | hit rate 0.02% among 320,000;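 active means GFP response relative to DMSO above a set limit, near screen average plus 3 SD, cut at about 150% in these data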;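 further: median GFP channel fluorescence of the gated AGP1 strain per well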
CIT2 TOR yeast: yeast TOR pathway CIT2-GFP modulation. GFP response vs DMSO, % at 10 µM. hit rate 0.065% among 320,000. S. cerevisiae CIT2-GFP strain, flow cytometry, 3 h; 100 means same as DMSO wells;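 active means GFP response relative to DMSO above a set limit, near the screen mean plus 3 SD, cut at about 150% in these data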;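 further: ratio of well median GFP fluorescence to mean of DMSO wells on the plate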
LAP4 cherry2: yeast LAP4-GFP modulation, second cherry pick | shares compounds with LAP4-GFP MLPCN | S. cerevisiae LAP4-GFP strain, flow cytometry GFP, 3 h | GFP response vs DMSO, % at 10 µM | hit rate 20% among 590 | AID 2621;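 active means GFP signal as percent of the solvent control above about 150%, meaning raised reporter expression, limit read from the data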;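 further: ratio of well median GFP fluorescence to plate DMSO mean so 100% = DMSO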
MEP2-GFP pick2: yeast MEP2-GFP modulation, second cherry pick. GFP response vs DMSO, % at 10 µM. S. cerevisiae MEP2-GFP strain, flow cytometry GFP, 3 h. shares compounds with LAP4-GFP MLPCN. hit rate 10% among 590. AID 2622;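 active means GFP signal above 150% of the solvent control wells, that is a rise of more than half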;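 further: median channel GFP fluorescence of all gated yeast cells per well; ratio of median GFP to plate DMSO average so 100% = DMSO level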
RPL19A-GFP pick2: yeast RPL19A-GFP TOR reporter modulation, second cherry pick. shares compounds with LAP4-GFP MLPCN. S. cerevisiae RPL19A-GFP strain, flow cytometry GFP, 3 h; active compounds read low; 100% means same as DMSO wells. GFP response vs DMSO, % at 10 µM. hit rate 3% among 590. AID 2623;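 active means under 65% GFP response relative to DMSO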;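 further: median GFP channel fluorescence per well over the all cells gate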
CIT2-GFP pick2: second confirmation of modulators of TOR reporter CIT2-GFP in yeast. GFP response vs DMSO, % at 10 µM. S. cerevisiae CIT2-GFP strain, flow cytometry GFP, 3 h; DMSO control wells read 100%. hit rate 8% among 590. shares compounds with LAP4-GFP MLPCN. AID 2624;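 active means GFP response vs DMSO above about 150%, limit read from the data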;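 further: median green fluorescence per well over all gated yeast cells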
AGP1-GFP pick2: reconfirmed modulator of AGP1-GFP TOR reporter in yeast; shares compounds with LAP4-GFP MLPCN; S. cerevisiae AGP1-GFP strain, flow cytometry GFP, 3 h; percent response vs DMSO, % at 10 µM; 590 tested, under 10 active;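 active means over 150 percent of DMSO response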;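 further: median GFP channel fluorescence over all cells without mother daughter split; sample median GFP divided by mean DMSO control so 100% equals DMSO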
Yeast autofluor: counter-screen for compound autofluorescence in yeast s288c cells; shares compounds with LAP4-GFP MLPCN; S. cerevisiae s288c, 520 nm autofluorescence, flow cytometry, 3 h; active compounds read high; zero means same as solvent-only cells; fluorescence change (kMESF span) at 33 µM; 610 tested, under 10 active;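 active means fluorescence span over the dose series, or activity score, above about 33, limit read from the data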
The depositor's hits bear a star. The list is not random: actives were taken first. Their share in the collection is about 0.92%.

O=C(N/N=C/c1cccs1)c1ccccn1 was read as MEP2-GFP yeast 97, RPL19A TOR yeast 94, LAP4-GFP MLPCN 96, AGP1-GFP MLPCN 97 and CIT2 TOR yeast 100.
CCc1ccc2[nH]c(C(=O)Nc3ccc(C)c(F)c3)cc2c1 was read as MEP2-GFP yeast 105, RPL19A TOR yeast 102, LAP4-GFP MLPCN 88, AGP1-GFP MLPCN 91 and CIT2 TOR yeast 93.
Screening Cc1ccc(C(=O)NNC(=S)NC(=O)c2ccco2)cc1 returned MEP2-GFP yeast 120, RPL19A TOR yeast 92, LAP4-GFP MLPCN 237*, AGP1-GFP MLPCN 107, CIT2 TOR yeast 78 and Yeast autofluor 1.9.
Screening COc1ccccc1NC(=O)CCCCCN1C(=O)c2cccc([N+](=O)[O-])c2C1=O returned MEP2-GFP yeast 110, RPL19A TOR yeast 103, LAP4-GFP MLPCN 95, AGP1-GFP MLPCN 99 and CIT2 TOR yeast 104.
`Cc1c2ccccc2nc2c(F)c(N(C)C)c(F)c(F)c12` gave MEP2-GFP yeast 88, RPL19A TOR yeast 100, LAP4-GFP MLPCN 96, AGP1-GFP MLPCN 93 and CIT2 TOR yeast 96.
For Cc1nnsc1S(=O)c1ccc(Cl)cc1 (stereo not given) the results were MEP2-GFP yeast 99, RPL19A TOR yeast 96, LAP4-GFP MLPCN 128, AGP1-GFP MLPCN 118 and CIT2 TOR yeast 113.
Oc1cc(-c2ccc(N3CCCCC3)nc2)cc2cccnc12 was read as MEP2-GFP yeast 115, RPL19A TOR yeast 92, LAP4-GFP MLPCN 164*, AGP1-GFP MLPCN 87, CIT2 TOR yeast 97, LAP4 cherry2 117, MEP2-GFP pick2 119, RPL19A-GFP pick2 103, CIT2-GFP pick2 99, AGP1-GFP pick2 98 and Yeast autofluor 0.5.
`O=c1c2sc(-c3ccccc3)cc2nc2n1CCC2` gave MEP2-GFP yeast 101, RPL19A TOR yeast 59, LAP4-GFP MLPCN 121, AGP1-GFP MLPCN 60, CIT2 TOR yeast 72, LAP4 cherry2 101, MEP2-GFP pick2 101, RPL19A-GFP pick2 59*, CIT2-GFP pick2 90, AGP1-GFP pick2 66 and Yeast autofluor 0.91.
For CC(C)c1cc(-c2cc(-c3ccc(Cl)cc3)on2)nc(NCC2CC2)n1 the results were MEP2-GFP yeast 99, RPL19A TOR yeast 96, LAP4-GFP MLPCN 126, AGP1-GFP MLPCN 86 and CIT2 TOR yeast 93.
Cc1cc(-c2n[nH]c(=S)n2/N=C/C(Cl)=C/c2ccccc2)n[nH]1 was read as MEP2-GFP yeast 101, RPL19A TOR yeast 107, LAP4-GFP MLPCN 90, AGP1-GFP MLPCN 102 and CIT2 TOR yeast 107.
CS(=O)(=O)c1nc(-c2ccccc2)cc(C(F)(F)F)n1 was read as MEP2-GFP yeast 142, RPL19A TOR yeast 86, LAP4-GFP MLPCN 160*, AGP1-GFP MLPCN 111, CIT2 TOR yeast 80 and Yeast autofluor 0.51.
For Fc1ccc(-c2nnc(SCc3cccnc3)o2)cc1 the results were MEP2-GFP yeast 107, RPL19A TOR yeast 95, LAP4-GFP MLPCN 102, AGP1-GFP MLPCN 94 and CIT2 TOR yeast 100.
Screening N=c1c(C(=O)NCC2CCCO2)cc2c(=O)n3ccccc3nc2n1Cc1ccc(Cl)cc1 (stereo not given) returned MEP2-GFP yeast 112, RPL19A TOR yeast 98, LAP4-GFP MLPCN 95, AGP1-GFP MLPCN 17 and CIT2 TOR yeast 91.
CCSc1ncc(CO)c(N)n1 was read as MEP2-GFP yeast 109, RPL19A TOR yeast 102, LAP4-GFP MLPCN 99, AGP1-GFP MLPCN 101 and CIT2 TOR yeast 105.
O=C(Nc1ccccc1)ON=C1CCCC1 was read as MEP2-GFP yeast 101, RPL19A TOR yeast 103, LAP4-GFP MLPCN 117, AGP1-GFP MLPCN 68, CIT2 TOR yeast 130, LAP4 cherry2 106, MEP2-GFP pick2 107, RPL19A-GFP pick2 108, CIT2-GFP pick2 129, AGP1-GFP pick2 61 and Yeast autofluor 0.2.
For CC(Oc1ccc2c3c(c(=O)oc2c1)CCC3)C(=O)NCCN1CCOCC1 (stereo not given) the results were MEP2-GFP yeast 111, RPL19A TOR yeast 104, LAP4-GFP MLPCN 101, AGP1-GFP MLPCN 108 and CIT2 TOR yeast 102.
Screening Cc1ccc(/C=C/C(=O)c2ccccc2)cc1 returned MEP2-GFP yeast 103, RPL19A TOR yeast 114, LAP4-GFP MLPCN 111, AGP1-GFP MLPCN 114 and CIT2 TOR yeast 107.
Cc1ccc(N=c2ssnc2Cl)cc1 was read as MEP2-GFP yeast 99, RPL19A TOR yeast 89, LAP4-GFP MLPCN 163*, AGP1-GFP MLPCN 78, CIT2 TOR yeast 81, LAP4 cherry2 141, MEP2-GFP pick2 117, RPL19A-GFP pick2 95, CIT2-GFP pick2 117, AGP1-GFP pick2 96 and Yeast autofluor 0.8.
N=C1C(c2ccccc2)=C(O)CN1c1cccc(S(=O)(=O)NCc2ccco2)c1 was read as MEP2-GFP yeast 115, RPL19A TOR yeast 107, LAP4-GFP MLPCN 100, AGP1-GFP MLPCN 109 and CIT2 TOR yeast 109.
For COc1ccc2c(c1)CC[C@@H]1[C@@H]2CC[C@]2(C)[C@@H](C(=O)O)C[C@@H]12 the results were MEP2-GFP yeast 94, RPL19A TOR yeast 93, LAP4-GFP MLPCN 167*, AGP1-GFP MLPCN 78, CIT2 TOR yeast 64, LAP4 cherry2 116, MEP2-GFP pick2 110, RPL19A-GFP pick2 90, CIT2-GFP pick2 88 and AGP1-GFP pick2 88.
